The test concerns E18 rat cortical neuron-glia co-culture. The experiment in a line: myelination (MBP fiber length per Olig2+ nucleus), % of 1 µM DAPT response (DMSO = 0) (% of DAPT); higher = more myelination, active = 50 or more. The note with it: 1 µM; treatment time: 8 days (DIV5-DIV13). Put shortly: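 Four 10X fields in each of duplicate wells were analysed after cultures were fixed in 4 % paraformaldehyde and immunostained for MBP and Olig2, with DAPI as the nuclear counterstain. The cultures were papain-dissociated primary E18 rat cortical co-cultures at 20,000 cells/well on poly-d-lysine/laminin 96-well plates, dosed with library compounds at 1 or 5 µM in myelination medium from DIV5 to DIV13. The myelination readout was continuous straight MBP fiber length per Olig2+ nucleus, with 0.1 % DMSO set to 0 and a 1 µM positive control set to 100.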
As to `c1ccc(-c2ccc(C(c3ccccc3)n3ccnc3)cc2)cc1` (stereo not drawn) [Bifonazole], the myelination is -18.8 (inactive).

On to `OC[C@H]1O[C@@H](Oc2cc(O)cc(/C=C/c3ccc(O)cc3)c2)[C@H](O)[C@@H](O)[C@@H]1O` [Polydatin], for which the myelination is -20.3 (inactive).

Consider `CN1[C@@H](CC(=O)c2ccccc2)CCC[C@H]1C[C@H](O)c1ccccc1` [Lobeline], for which the myelination is 2.9 (inactive).

Turning to `CCOC(=O)[C@H](CCc1ccccc1)N[C@@H](C)C(=O)N1[C@H](C(=O)O)C[C@@H]2CCC[C@@H]21` [Ramipril], the myelination was -11.2 (inactive).

Consider `NNC(=O)c1ccncc1` [Isoniazid], for which the myelination was -1.03 (inactive).

`Cc1nc2ccccn2c(=O)c1CCN1CCC(C(=O)c2ccc(F)cc2)CC1` [Pirenperone]: the myelination was -7.44 (inactive).

With `N=C(N)NC(=O)c1nc(Cl)c(N)nc1N` [Amiloride], the myelination was -12.4 (inactive).

As for `COc1ccc([C@@H]2Sc3ccccc3N(CCN(C)C)C(=O)[C@@H]2OC(C)=O)cc1` [Diltiazem], the myelination was -10.1 (inactive).

In the case of `CCCC(=O)Nc1ccc(OCC(O)CNC(C)C)c(C(C)=O)c1` (stereo not drawn) [Acebutolol], the myelination is -40.3 (inactive).

Consider `CC(=O)Nc1nnc(S(N)(=O)=O)s1` [Acetazolamide], for which the myelination is -4.45 (inactive).

As for `Clc1ccc2c(c1)CCc1cccnc1C2=C1CCNCC1` [Desloratadine], the myelination was -12.9 (inactive).

As for `CCC(=O)O[C@@H]1CC(=O)O[C@H](C)C/C=C/C=C/[C@H](O)[C@H](C)C[C@H](CC=O)[C@H](O[C@@H]2O[C@H](C)[C@@H](O[C@H]3C[C@@](C)(O)[C@@H](OC(=O)CC)[C@H](C)O3)[C@H](N(C)C)[C@H]2O)[C@H]1OC` [Midecamycin], the myelination is -9.01 (inactive).

As for `O=S(=O)(O)CCS` [Mesna], the myelination was 1.33 (inactive).

As for `C[C@]12CCC(=O)C=C1CC[C@@H]1[C@@H]2[C@@H](O)C[C@@]2(C)[C@H]1CC[C@]2(O)C(=O)CO` [Hydrocortisone], the myelination was -10.9 (inactive).

Take `COc1ccc(OC)c(C(O)CNC(=O)CN)c1` (stereo not drawn) [Midodrine]: the myelination is -19.2 (inactive).

As for `COc1ccccc1OCC(O)COC(N)=O` (stereo not drawn) [Methocarbamol], the myelination is -9.38 (inactive).

For `CCN(CC)CCOC(=O)C1(C2CCCCC2)CCCCC1` [Dicyclomine], the myelination is -14.3 (inactive).

As for `CN(CCOc1ccc(NS(C)(=O)=O)cc1)CCc1ccc(NS(C)(=O)=O)cc1` [Dofetilide], the myelination is 10.4 (inactive).

With `Cc1cccc(Nc2ccncc2S(=O)(=O)NC(=O)NC(C)C)c1` [Torsemide], the myelination is -11.6 (inactive).

In the case of `O=C1CN(/N=C/c2ccc([N+](=O)[O-])o2)C(=O)N1` [Nitrofurantoin], the myelination was -1.03 (inactive).

In the case of `CC(Oc1c(Cl)cccc1Cl)C1=NCCN1` (stereo not drawn) [lofexidine], the myelination is -15.8 (inactive).

For `NCCc1ccc(O)c(O)c1` [Dopamine], the myelination was 5.4 (inactive).

With `CC(N/C(=N\C#N)Nc1ccncc1)C(C)(C)C` (stereo not drawn) [Pinacidil], the myelination is 2.9 (inactive).

In the case of `CN(C)c1ccc(O)c2c1C[C@H]1C[C@H]3[C@H](N(C)C)C(O)=C(C(N)=O)C(=O)[C@@]3(O)C(O)=C1C2=O` [Minocycline], the myelination was -6.54 (inactive).

As to `CCOC(=O)C1=C(C)NC(C)=C(C(=O)OC)C1c1cccc(Cl)c1Cl` (stereo not drawn) [Felodipine], the myelination is 20.4 (inactive).

On to `COc1ccc2cc(CCC(C)=O)ccc2c1` [Nabumetone], for which the myelination is -8.32 (inactive).

For `O=[N+]([O-])c1cccc2cn[nH]c12` [7-Nitroindazole], the myelination is -9.77 (inactive).

For `OCCN1C[C@H](O)[C@@H](O)[C@H](O)[C@H]1CO` [Miglitol], the myelination was -7.81 (inactive).

On to `CCCC(=O)O[C@]1(C(=O)COC(=O)CC)CC[C@H]2[C@@H]3CCC4=CC(=O)CC[C@]4(C)[C@H]3[C@@H](O)C[C@@]21C` [Hydrocortisone buteprate], for which the myelination is 5.43 (inactive).

In the case of `Cc1cccc(Nc2ccccc2C(=O)O)c1C` [Mefenamic Acid], the myelination is -6.36 (inactive).

Consider `Cc1ccccc1C(OCCN(C)C)c1ccccc1` (stereo not drawn) [Orphenadrine], for which the myelination was -7.59 (inactive).

Turning to `CCCCC(=O)O[C@H]1CC[C@H]2[C@@H]3CCc4cc(O)ccc4[C@H]3CC[C@]12C` [Estradiol valerate], the myelination was 1.8 (inactive).

As to `CC1(C)S[C@@H]2[C@H](NC(=O)Cc3ccccc3)C(=O)N2[C@H]1C(=O)O` [Penicillin G], the myelination is 12.3 (inactive).

The record behind these values is the supplement of paper PMC4840960.
